For 26 compounds, Potency and activity change, negative = inhibition results are on record in PubChem BioAssay (NCATS).

Records with an inconclusive call do not appear. Values without a mark were called inactive. Active and inactive are the calls of the source. Calls come from the whole dose curve; as a rule, active = well fitted curve in the direction sought with a large enough effect; inconclusive = small, poorly fitted or top-dose-only effect, or another doubt; inactive = no such curve, though single readings can be large; an effect the other way counts as inactive or inconclusive.

Experiment [1] concerns the target Aldehyde dehydrogenase, mitochondrial (Homo sapiens) (UniProt P05091). Description: qHTS for Inhibitors of the Aldehyde Dehydrogenase Family (ALDH2) Primary screen (AID 2061308).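 Note: plate controls were vehicle for no effect and reference inhibitor for full effect; nearly all actives have a fitted effect of over 55% in size.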 Conditions: ALDH2 enzyme inhibition qHTS, 1536-well; series mostly up to 56 µM. (Quantitative high-throughput screening tests each substance at several concentrations.)
The target in experiment [2] is Retinaldehyde dehydrogenase 3 (Homo sapiens) (UniProt P47895). Description: qHTS for Inhibitors of the Aldehyde Dehydrogenase Family (ALDH1A3) Validation screen (AID 2061312). Note: % is set by controls: 0 for no effect and ±100 for the full control effect; nearly all actives have a fitted effect of over 45% in size. Conditions: ALDH1A3 enzyme inhibition qHTS validation, fluorescence; series mostly up to 84.7 µM.
For experiment [3] the target is unchanged. Description: qHTS for Inhibitors of the Aldehyde Dehydrogenase Family (ALDH1A3) Primary screen (AID 2061315).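 Note: plate controls were DMSO vehicle for no effect and reference inhibitor for full effect.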 The following applies: ALDH inhibition qHTS; series mostly up to 56 µM.
Experiment [4] deals with Retinal dehydrogenase 2 (Homo sapiens) (UniProt O94788). Description: qHTS for Inhibitors of the Aldehyde Dehydrogenase Family (ALDH1A2) Confirmation screens (AID 2061314). Note: % is set by controls: 0 for no effect and ±100 for the full control effect; nearly all actives have a fitted effect of over 65% in size. Conditions: ALDH1A2 enzyme inhibition qHTS confirmation; series mostly up to 45.9 µM.

With `COc1cccc2cc3c(c(O[C@@H]4O[C@H](CO[C@@H]5O[C@H](CO)[C@@H](O)[C@H](O)[C@H]5O)[C@@H](O)[C@H](O)[C@H]4O)c12)C(C)OC3=O` (stereo partly specified), the Potency entry in experiment [1] was “inactive”.

In the case of `O=C(CCCN1CCN(c2ccccn2)CC1)c1ccc(F)cc1`, the Potency entry in experiment [1], in experiment [2] and in experiment [3] was “inactive” throughout.

`COc1cc(O)cc2c1C(=O)OC(C)CCCCCCC2` (stereo unspecified): the Potency result in experiment [4] was “inactive”.

In the case of `Cn1c(=O)c(F)c(Nc2ccc(I)cc2F)c2c(=O)n(CC(O)CO)cnc21` (stereo unspecified), the Potency result in experiment [1] and in experiment [3] was “inactive” in each case.

With `O=C1C=CC(O)(/C=C/C(=O)OC[C@H]2O[C@@H](Oc3ccc(O)cc3)[C@H](O)[C@@H](O)[C@@H]2O)C=C1`, the Potency result in experiment [1] and in experiment [3] was “inactive” each time.

For `C=C(C(=O)OC)C1C(O)CC2(C)C(O)CCC(=O)C2C1O` (stereo unspecified), the Potency entry in experiment [1] and in experiment [3] was “inactive” each time.

As for `COC(=O)C1=COC(OC2OC(CO)C(O)C(O)C2O)C2C(COC(=O)/C=C/c3ccc(O)cc3)C(O)C(O)C12` (stereo unspecified), the Potency result in experiment [1] and in experiment [3] was “inactive” throughout.

Consider `C[C@@H]1O[C@@H](O[C@H]2[C@H](O)[C@@H](O)[C@H](OC[C@H]3O[C@@H](OC(=O)[C@]45CCC(C)(C)C[C@H]4C4=CCC6[C@@]7(C)C[C@H](O)[C@H](O[C@@H]8O[C@H](CO)[C@@H](O)[C@H](O)[C@H]8O)[C@@](C)(C(=O)O)C7CC[C@@]6(C)[C@]4(C)CC5)[C@H](O[C@@H]4O[C@H](CO)[C@@H](O)[C@H](O)[C@H]4O)[C@@H](O)[C@@H]3O)O[C@@H]2CO)[C@H](O)[C@H](O)[C@H]1O` (stereo partly specified), for which the activity change, negative = inhibition in experiment [1] is 8.16% [at 11.2 µM]; in experiment [3], -4.1% [at 11.2 µM].

Turning to `O=C(c1ccc2nccnc2c1)N1CCCCC1`, the Potency entry in experiment [1] and in experiment [3] was “inactive” each time.

As to `CC(C)(C)NCc1cc(Nc2ccnc3cc(Cl)ccc23)c2c(c1O)CCCC2`, the activity change, negative = inhibition in experiment [1] is -0.555% [at 0.464 µM]; in experiment [3] it was -4.88% [at 0.464 µM].

Regarding `CC(=O)N1CCN(NC(=O)c2ccc(F)cc2)CC1`, the Potency result in experiment [1] and in experiment [3] was “inactive” each time.

With `CC(=O)OC[C@]12[C@H](OC(C)=O)C(=O)[C@@H]3[C@@H](OC(C)=O)[C@@]14O[C@@]3(C)COC(=O)c1cccnc1[C@@H](C)[C@H](C)C(=O)O[C@@H]([C@H](OC(C)=O)[C@@H]2OC(C)=O)[C@]4(C)O`, the Potency entry in experiment [1] and in experiment [3] was “inactive” in each case.

Consider `CC1OC(OC2CCC3(C)C(CCC4(C)C3CC=C3C5CC(C)(C)CCC5(C(=O)OC5OC(CO)C(O)C(O)C5O)CCC34C(=O)O)C2(C)C)C(O)C(O)C1O` (stereo unspecified), for which the Potency result in experiment [1] and in experiment [3] was “inactive” in each case.

Regarding `CC(NC(=O)C(O)C(C)C)C(=O)NC1C(=O)N(C)CCc2ccccc21` (stereo unspecified), the Potency result in experiment [1] and in experiment [3] was “inactive” each time.

With `COC1CC(=O)CCC(C)OC(=O)CC1O` (stereo unspecified), the Potency result in experiment [1] and in experiment [3] was “inactive” in each case.

Regarding `CCOC(=O)c1cc(C#N)c(N2CCC(C(=O)NS(=O)(=O)Cc3ccccc3)CC2)nc1C`, the Potency entry in experiment [1] and in experiment [3] was “inactive” each time.

As for `CC1(C)CC[C@]2(C(=O)O[C@@H]3O[C@H](CO[C@@H]4O[C@H](CO)[C@@H](O)[C@H](O)[C@H]4O)[C@@H](O)[C@H](O[C@@H]4O[C@H](CO)[C@@H](O)[C@H](O)[C@H]4O)[C@H]3O)CC[C@]3(C)C(=CCC4[C@@]5(C)CC[C@H](O[C@@H]6OC[C@@H](O)[C@H](O)[C@H]6O)[C@@](C)(C(=O)O)C5CC[C@]43C)[C@@H]2C1` (stereo partly specified), the Potency entry in experiment [1] and in experiment [3] was “inactive” in each case.

With `CC1(C)CC[C@]2(C(=O)O[C@@H]3O[C@H](CO)[C@@H](O)[C@H](O)[C@H]3O)CC[C@]3(C)C(=CCC4[C@@]5(C)CC[C@H](O[C@@H]6O[C@H](C(=O)O)[C@@H](O)[C@H](O)[C@H]6OC6OC(CO)C(O)C(O)C6O)C(C)(C)C5CC[C@]43C)[C@@H]2C1` (stereo partly specified), the Potency entry in experiment [1] and in experiment [3] was “inactive” in each case.

As for `CN1c2c(nc(N)[nH]c2=O)NC[C@@H]1CNc1ccc(C(=O)N[C@@H](CCC(=O)O)C(=O)O)cc1`, the Potency entry in experiment [1] and in experiment [3] was “inactive” in each case.

Regarding `CC1OC(O[C@H]2CC[C@@]3(C)C(CC[C@]4(C)C3CC=C3C5CC(C)(C)CC[C@]5(C(=O)OC5OC(CO)C(OC6OCC(OC7OCC(O)C(O)C7O)C(O)C6O)C(O)C5O)CC[C@]34C)C2(C)C)C(O)C(O)C1OC1OC(CO)C(O)C(OC2OC(CO)C(O)C(O)C2O)C1O` (stereo partly specified), the activity change, negative = inhibition in experiment [1] was 8.06% [at 11.2 µM]; in experiment [3], 8.31% [at 11.2 µM].

For `CC(C(=O)O)C1CCC2(C)C3C(=O)C=C4C(CCC(=O)C4(C)C)C3(C)CCC12C` (stereo unspecified), the Potency entry in experiment [1] and in experiment [3] was “inactive” in each case.

As to `Cc1cn2cc(CC(=O)N3CCC4(CC3)CN(Cc3ccc(-n5nccn5)cc3Cl)C4)nc2s1`, the Potency result in experiment [1] and in experiment [3] was “inactive” in each case.

`C=Cc1ccc(O[C@@H]2O[C@H](CO[C@@H]3O[C@@H](C)[C@H](O)[C@@H](O)[C@H]3O)[C@@H](O)[C@H](O)[C@H]2O)cc1`: the Potency result in experiment [1] and in experiment [3] was “inactive” throughout.

For `Cc1ccc(N2CCN(S(=O)(=O)N3CCCCC3)CC2)c(C)c1`, the Potency entry in experiment [1] and in experiment [3] was “inactive” each time.

Turning to `CC(C)(O)C1CCC(C)(C2CCC3(C)C4CCC5C(C)(C(=O)OC6OC(CO)C(O)C(O)C6O)C(O)CC(O)C56CC46CCC23C)O1` (stereo unspecified), the Potency result in experiment [1] and in experiment [3] was “inactive” in each case.

Consider `COC(=O)C1=CO[C@@H](O[C@@H]2O[C@H](CO)[C@@H](O)[C@H](O)[C@H]2O)C2C1CC(O)C2C` (stereo partly specified), for which the Potency entry in experiment [1] and in experiment [3] was “inactive” each time.
